# Assay outcomes as filed in PubChem BioAssay.
# The list is not random: actives were taken first. Their share in the collection is about 0.47%.
# AID inhibitor – Primary qHTS assay for inhibitors of Activation Induced Cytidine Deaminase (AID): AID signal; Single-stranded DNA cytosine deaminase (Homo sapiens), Q9GZX7; AID deamination FRET fluorescence, UDG-coupled, 4 h; Potency, µM (titrated, usually from 115 µM), most hits filed as inhibitors; actives 0.32% (n = 91,000); AID 1347428, 2020; further: nearly all actives have a fitted effect of over 25% in size
# Target sequence (Q9GZX7 whole entry, looked up): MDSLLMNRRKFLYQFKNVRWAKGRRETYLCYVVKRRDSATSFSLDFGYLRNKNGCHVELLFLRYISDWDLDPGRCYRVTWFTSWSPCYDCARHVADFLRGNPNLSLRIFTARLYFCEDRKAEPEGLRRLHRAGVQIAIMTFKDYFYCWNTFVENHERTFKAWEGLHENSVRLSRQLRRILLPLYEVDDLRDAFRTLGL
# UDG counterscr – Primary qHTS assay for inhibitors of Activation Induced Cytidine Deaminase (AID): UDG Counterscreen signal; actives 0.14% (n = 91,000); FRET deamination/UDG coupled assay, UDG read, 4 h; Uracil-DNA glycosylase; Potency, µM (highest dose often 115 µM), for the others: at the highest dose activity change, negative = inhibition, usual class: inhibitors; further: nearly all actives have a fitted effect of over 65% in size
# Numbers without * were called inactive; i = inactive; ? = inconclusive; [ ] = remark or other dose. The call rests on the fitted dose curve; in most records, active means well fitted curve in the direction sought with a large enough effect; inconclusive means small, poorly fitted or top-dose-only effect, or another doubt; inactive means no such curve, though single readings can be large; an effect the other way counts as inactive or inconclusive. On the % scale 0 is the no-effect control and ±100 the full control effect; potency means the concentration at half of the fitted maximal effect.
SMILES,AID inhibitor,UDG counterscr
CC(C)C(N)c1cccs1 (stereo not given),i,-10.5%
COc1ccc(NC(=O)CSc2nc3ccccc3nc2N2CCOCC2)c(OC)c1,?,-8.4%
CCCC(=O)N1CC(=O)Nc2ccc(Cl)cc2C1c1ccc(F)cc1 (stereo not given),i,-1.2%
CC(C)c1ccc(S(=O)(=O)c2nnn3c2nc(N2CCN(C)CC2)c2sccc23)cc1,17.8µM*,18.5%
C=CCc1cc(/C=C2\NC(=O)NC2=O)cc(OCC)c1O,i,6.3%
CCCN(CCC)CCNC(=O)c1cc2c(-c3ccc(Cl)cc3)nn(C)c2s1,?,-22.6%[57.5 µM]
COc1ccc(-n2c(=O)c3c4c(sc3n(Cc3ccccc3C)c2=O)CCCC4)c(OC)c1,?,-18.9%
Cc1ccc(S(=O)(=O)Cc2ccc(C(=O)N3CCN(c4cccc(C)c4C)CC3)o2)cc1,?,-11.9%
CCCNC(=O)c1cnn2c(C)c(Cc3c(C)cc(C)cc3C)c(C)nc12,39.8µM*,-10.0%
Cc1ccc(C2CCN(C(=O)c3cnn(-c4ccc(C)cc4)c3C3CCN(C(=O)OC(C)(C)C)CC3)C2)cc1 (stereo not given),i,52.4%
Cc1ccc(CN(Cc2ccco2)C(=O)COc2cccc(C)c2C)o1,39.8µM*,-7.8%[57.5 µM]
COc1ccc(N(C)C(=O)c2cc3c(s2)-c2ccccc2OC3)cc1,44.7µM*,-8.6%
O=C(O)c1c(-c2ccccc2)oc2ccc(OCc3c(F)cccc3Cl)cc12,79.4µM*,-16.3%
Cc1cc(SSc2nc(C)cc(C)n2)nc(C)n1,i,3.9%
COCCn1cnc2c1c(=O)n(CC(=O)OCc1cccc(F)c1)c(=O)n2Cc1ccccc1,i,-12.6%
O=C(NCC(c1cccs1)N1CCCCCC1)c1cc(=O)c2cc(Cl)ccc2o1 (stereo not given),i,-3.5%
CCOc1ccccc1NC(=O)CSc1nc2ccccc2nc1N1CCOCC1,22.4µM*,?
CCOC(=O)c1c(-c2ccc(OC)cc2)oc2ccc(OCc3ccc(F)cc3F)cc12,i,-5.3%[57.5 µM]
CC(C)(C)C(=O)COc1ccc(S(C)(=O)=O)cc1,i,-13.2%
COc1ccc(-c2noc(CSc3nnc(C)n3-c3ccc(C)cc3)n2)cc1OC,i,?
Cc1ccc(C(=O)/C=C/c2ccc(-c3cccc(Cl)c3Cl)o2)cc1,i,-7.5%
COc1ccccc1CN1CCC(CNC(=O)c2cnn(-c3ccc(C)c(C)c3)c2C2CCN(C(=O)OC(C)(C)C)CC2)CC1,?,46.2%
CCCN1C(=O)C(NC(=O)CC)(C(F)(F)F)N=C1c1ccccc1 (stereo not given),i,7.8%
CC(C)Oc1ccc(CNC(=O)Nc2ccc3c(c2)N(C)C(=O)c2ccccc2S3)cc1,?,-14.3%[57.5 µM]
Clc1cccc(-n2cc(-c3ccccc3)c3c(NC4CCCC4)ncnc32)c1,?,-1.2%[57.5 µM]
SMILES,AID inhibitor,UDG counterscr
COc1cc(C2CC(=O)Nc3ccsc32)ccc1OCC(N)=O (stereo not given),i,7.6%
Cc1cc(C)c(CNCC(O)c2ccccc2)c(C)c1 (stereo not given),i,-11.3%
CCOc1ccc(-c2nc(CSCC(=O)N3CCN(c4ccc(F)cc4)CC3)c(C)o2)cc1,i,-8.7%
CCOc1ccc(Nc2cc(C)nc3ccc(Cl)cc23)cc1,i,-2.1%
Cc1cc(S(=O)(=O)C(CNC(=O)COc2ccccc2)c2cccs2)ccc1F (stereo not given),i,0.4%
O=C(CSc1nnc2ccccn12)c1cccc(Cl)c1,i,-16.6%
Cn1cnc2c1c(=O)n(CCCN1CCCCCC1)c(=O)n2C,i,-8.0%
CCc1ccc(-n2c(Cc3ccccc3)nnc2SCc2nc(-c3cccs3)no2)cc1,39.8µM*,?
O=C(c1ccc(-n2cccc2)cc1)C(C(=O)C(F)(F)F)C12CC3CC(CC(C3)C1)C2 (stereo not given),i,-1.2%
O=C(CSc1nccn1-c1cccc(Cl)c1)Nc1cccc(C(F)(F)F)c1,31.6µM*,-19.6%
CCn1cc(S(=O)(=O)c2ccc(OC)cc2)c(=O)c2cc(F)c(N3CCC(C)CC3)cc21,17.8µM*,-26.3%
COc1ccc(-c2noc(CSc3nnc(-c4ccncc4)n3-c3cccc(C)c3)n2)cc1OC,?,79.4µM*
COc1ccc(NC(=O)CC2Nc3ccccc3NC2=O)cc1 (stereo not given),i,-7.9%
O=C(Nc1cccc(Cl)c1)c1c(NC(=O)C(F)(F)F)sc2c1CCCC2,?,-2.3%
Cc1ccc(C(=O)NC(Nc2ccccc2)C(Cl)(Cl)Cl)cc1 (stereo not given),i,-23.3%
NO,39.8µM*,28.2µM*
CCC(C)c1ccc(OCC(=O)Nc2cccc(-c3nc4ncccc4o3)c2)cc1 (stereo not given),31.6µM*,-17.3%
Cc1ccc(S(=O)(=O)c2cn(C)c3cc(N4CCCC4)c(F)cc3c2=O)c(C)c1,i,3.4%
COc1ccc(OC)c(NC(=O)N2CC3CCCN3c3ccccc32)c1 (stereo not given),20µM*,?
O=C(CSc1ncnc2ccccc12)c1ccc2c(c1)OCCCO2,i,1.7%
O=C(Oc1ccccc1Cl)c1ccccc1OCc1ccc(Cl)cc1,i,7.7%
O=C(NC(c1ccc(Cl)cc1)C1CC1)c1ccccc1C(F)(F)F (stereo not given),i,4.0%
Cc1ccc(N2CCN(C(=O)c3c4c(nc5ccccc35)C(=O)N(C3CCCCC3)C4)CC2)c(C)c1,?,2.2%
COc1ccc(-c2cc3ccc(O)cc3oc2=O)c(OC)c1,i,2.6%
CCCCCOc1ccccc1CN1C(=O)C(=O)c2cc(C)ccc21,28.2µM*,-19.8%
SMILES,AID inhibitor,UDG counterscr
COc1cccc(-c2nc(N3CCCCCC3)c3ccccc3n2)c1O,?,89.1µM*
Cc1ccc(-n2c(SCc3nc(-c4ccc(Cl)cc4)no3)nnc2-c2ccncc2)cc1,35.5µM*,?
OCC1O[C@H]([S-])[C@H](O)[C@@H](O)[C@@H]1O.[Au+] (stereo not given in full),25.1µM*,3.3%
N#CC(C(=O)C1c2ccccc2Oc2ccccc21)c1ccccn1 (stereo not given),i,1.9%
CCOc1ccc(-n2c(Cc3ccccc3)nnc2SCc2nc(-c3cccs3)no2)cc1,31.6µM*,?
CCOC(=O)c1c(C)oc2nc(C)nc(N3CCN(c4ccccc4)CC3)c12,i,0.7%
COCCCNC(=O)c1oc2c(c1C)-c1nn(Cc3cccc(Cl)c3)cc1CC2,89.1µM*,-13.7%[57.5 µM]
Cc1cc(N(CCO)Cc2ccccc2)n2nc(-c3ccc(C(C)(C)C)cc3)nc2n1,i,-2.1%
COc1ccc(N2CCN(C(=O)Cn3ncc4c3-c3cc(C)ccc3OC4)CC2)cc1,i,-16.2%
